B2AR ag: agonists of human beta-2 adrenergic receptor inducing internalization; P07550; Am2.2-beta2AR cells, FAP receptor internalization, flow cytometry; response, % (test concentration not listed); hit rate 0.43% among 340,000; AID 504454;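 active = response above a set limit, near 3 SD of response in nonfluorescent compounds, cut at about 42% in these data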
Target sequence (P07550 whole entry, looked up): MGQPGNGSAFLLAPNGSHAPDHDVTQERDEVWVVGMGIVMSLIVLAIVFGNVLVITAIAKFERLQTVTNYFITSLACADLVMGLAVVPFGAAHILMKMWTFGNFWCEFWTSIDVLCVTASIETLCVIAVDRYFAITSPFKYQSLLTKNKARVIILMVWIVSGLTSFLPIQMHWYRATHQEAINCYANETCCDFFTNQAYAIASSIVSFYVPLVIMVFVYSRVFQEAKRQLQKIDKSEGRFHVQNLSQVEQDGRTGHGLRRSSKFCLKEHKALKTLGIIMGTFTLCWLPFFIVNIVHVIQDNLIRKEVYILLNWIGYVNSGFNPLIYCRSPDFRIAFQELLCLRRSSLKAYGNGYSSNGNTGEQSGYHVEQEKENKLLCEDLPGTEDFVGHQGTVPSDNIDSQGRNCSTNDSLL
MEKK2 WT-MEK5: raises or lowers MEK5 binding to wildtype human MEKK2 PB1 domain; Q9Y2U5; bead flow cytometry, Alexa488-MEK5 binding to MEKK2 WT; actives lie on both sides; binding response (% of control), % at 10 µM; hit rate 1.1% among 290,000; AID 1531; in the data active = binding response below about 67% or above about 130%
GRK2 aptamer HTS: human GRK2 inhibition via aptamer displacement. P25098. bead flow cytometry, FAM-aptamer displacement from GRK2. inhibition of aptamer binding, % at 10 µM. hit rate 0.59% among 330,000;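 active = inhibition of aptamer binding above 40%, roughly 3 SD of noise, on plates passing a quality check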;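 also: median bead fluorescence of bound FAM aptamer so fluorescent compounds give negative values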
MEKK3 PB1 HTS: modulators (inhibitors or enhancers) of MEK5 binding to human MEKK3 PB1 domain; Q99759; bead-based flow cytometry, Alexa488-MEK5 binding to MEKK3; actives lie on both sides; 0 = blocked by unlabeled MEK5, 100 = vehicle; binding response (% of control), % at 10 µM; hit rate 1.4% among 290,000; AID 1529;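 active = binding response more than 3 SD above or below the average of its plate-row segment, actives on both sides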;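 also: Alexa488 bead fluorescence after subtracting the streptavidin-only scavenger bead signal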
MEKK2 mut-MEK5: signal of MEK5 binding to mutant human MEKK2 PB1 domain | percent response, % at 10 µM | hit rate 0.35% among 290,000 | bead flow cytometry, Alexa488-MEK5 binding to MEKK2 mutant | AID 1530; in the data active = percent response above about 24%, passing the limit was not always enough
GRK2 CP1: confirmation of human GRK2 inhibitors displacing RNA aptamer. AID 504451. aptamer displacement, % at 10 µM. hit rate 4% among 2,000. bead-bound GRK2, FAM-aptamer displacement, flow cytometry. shares compounds with GRK2 aptamer HTS;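 active = aptamer displacement above 40%, near three times the noise of non-fluorescent compounds, on plates passing quality checks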;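 also: negative values mostly reflect intrinsic compound fluorescence rather than true enhancement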
Aptamer quench SP: counter-screen for GRK2 aptamer inhibitors: fluorescent aptamer quenchers. 2,000 tested, under 10 active. AID 504580. fluorescence response (% of DMSO), % at 10 µM. shares compounds with GRK2 aptamer HTS. Carboxyfluorescein RNA aptamer on beads, flow cytometry quenching; stronger effect = lower value;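 active = compounds that quench the bead-bound fluorescent RNA probe, cutting fluorescence to under half of the solvent control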;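 also: counterscreen run without GRK2 so only probe quenching by compound is measured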
Starred values were filed as active, the others as inactive. This is a sample that favours compounds with a hit; in the whole collection about 2.9% have one here.

What do the screens show for `Cn1c(SCC(=O)NCc2ccco2)nnc1-c1cccs1`?
B2AR ag: -1.0; MEKK2 WT-MEK5: 106.0; GRK2 aptamer HTS: 86.0*; MEKK3 PB1 HTS: 105.0; MEKK2 mut-MEK5: -2.0; GRK2 CP1: 3.1; Aptamer quench SP: 99.6

How did CCCn1c(CN2CCCCC2CC)nc2c1c(=O)n(C)c(=O)n2C (configuration not stated) do in these assays?
B2AR ag: -5.3; MEKK2 WT-MEK5: 115.0; GRK2 aptamer HTS: 47.0*; MEKK3 PB1 HTS: 104.0; MEKK2 mut-MEK5: 10.0; GRK2 CP1: 0.9; Aptamer quench SP: 99.6

How did Cc1ccc(CCSCC(=O)O)cn1 do in these assays?
B2AR ag: 2.8; MEKK2 WT-MEK5: 98.0; GRK2 aptamer HTS: 74.0*; MEKK3 PB1 HTS: 100.0; MEKK2 mut-MEK5: 3.0; GRK2 CP1: 3.0; Aptamer quench SP: 100.0

Results for O=C(CSc1nc(=O)n(CCCN2CCOCC2)c2c1CCCC2)Nc1ccc(F)cc1 ?
B2AR ag: -2.7; GRK2 aptamer HTS: 0.0

What do the screens show for `Cc1cc(C)nc(NN=C(c2ccccc2)c2ccccc2)n1`?
B2AR ag: -8.8; MEKK2 WT-MEK5: 98.0; GRK2 aptamer HTS: 3.0; MEKK3 PB1 HTS: 97.0; MEKK2 mut-MEK5: 2.0

How did Cc1ccc(NC(=O)CN(C)CC(=O)Nc2ccc(N3CCOCC3)cc2)c(C)c1 do in these assays?
B2AR ag: 1.0; MEKK2 WT-MEK5: 99.0; GRK2 aptamer HTS: 2.0; MEKK3 PB1 HTS: 99.0; MEKK2 mut-MEK5: 1.0; GRK2 CP1: 1.4; Aptamer quench SP: 93.5

Results for CC(NC(=O)c1cccc(S(=O)(=O)N2CCN(C)CC2)c1)c1ccc(Cl)cc1Cl (configuration not stated) ?
B2AR ag: 7.5; GRK2 aptamer HTS: 75.0*; GRK2 CP1: -3.4; Aptamer quench SP: 96.7

What do the screens show for `O=C(Cn1nnc2ccccc21)N/N=C\c1cccs1`?
B2AR ag: 3.1; MEKK2 WT-MEK5: 107.0; GRK2 aptamer HTS: 2.0; MEKK3 PB1 HTS: 103.0; MEKK2 mut-MEK5: 11.0

How did COC(=O)CSc1nc(SC)nc2c1sc1nc(-c3ccco3)c3c(c12)CC(C)(C)OC3 do in these assays?
B2AR ag: -5.8

How did NC1=NC[C@H](Cc2ccccc2)N1CCc1cccc(F)c1 do in these assays?
B2AR ag: 1.1; MEKK2 WT-MEK5: 101.0; GRK2 aptamer HTS: 0.0; MEKK3 PB1 HTS: 99.0; MEKK2 mut-MEK5: 3.0

How did O=C(NNC(=S)Nc1ccccc1)NNC(=S)Nc1ccccc1 do in these assays?
B2AR ag: -5.4; MEKK2 WT-MEK5: 94.0; GRK2 aptamer HTS: 2.0; MEKK3 PB1 HTS: 102.0; MEKK2 mut-MEK5: -8.0

What do the screens show for `C=CCn1c(C)nnc1SCC(=O)Nc1ccccc1C(=O)NC1CC1`?
B2AR ag: 5.8

How did N#C/C(=C\c1c(N2CCC(C(N)=O)CC2)nc2ccccn2c1=O)S(=O)(=O)c1ccc(Cl)cc1 do in these assays?
B2AR ag: -13.7; MEKK2 WT-MEK5: 104.0; GRK2 aptamer HTS: 41.0*; MEKK3 PB1 HTS: 106.0; MEKK2 mut-MEK5: 6.0; GRK2 CP1: -0.9; Aptamer quench SP: 99.3

Results for O=C(O)Cc1ccc(-c2ccccc2-c2ccccc2)cc1 ?
B2AR ag: 5.5; MEKK2 WT-MEK5: 102.0; GRK2 aptamer HTS: 98.0*; MEKK3 PB1 HTS: 104.0; MEKK2 mut-MEK5: -4.0; GRK2 CP1: 3.2; Aptamer quench SP: 103.1

How did CCOC(=O)CSc1nc2sc3c(c2c(=O)n1-c1ccc(OCC)cc1)CCN(C)C3 do in these assays?
B2AR ag: -14.8; MEKK2 WT-MEK5: 112.0; GRK2 aptamer HTS: 0.0; MEKK3 PB1 HTS: 109.0; MEKK2 mut-MEK5: 6.0

What do the screens show for `COc1ccc(-n2c(SCC(N)=O)nnc2-c2cccnc2)cc1`?
B2AR ag: 2.0; MEKK2 WT-MEK5: 98.0; GRK2 aptamer HTS: 0.0; MEKK3 PB1 HTS: 93.0; MEKK2 mut-MEK5: -2.0

High-throughput results deposited in PubChem by NMMLSC.
